Test results: publication PMC7862700, “An all-to-all approach to the identification of sequence-specific readers for epigenetic DNA modifications on cytosine”

Legend:
Test in all cases: DAPPL (digital affinity profiling via proximity ligation, sequencing); 10 mM Tris-HCl pH 7.5, 50 mM NaCl, 1 mM DTT, 4% glycerol, room temperature, 30 min; GST-TFs on glutathione beads, 16-mer random dsDNA library, 0.1% formaldehyde crosslink after washing; high values mean tight binding
FEV = biological target: T1, FEV (Homo sapiens, UniProt Q99581 1-238); settings: protein: recombinant; tags: N-terminal GST; dsDNA, one strand shown
T1 sequence: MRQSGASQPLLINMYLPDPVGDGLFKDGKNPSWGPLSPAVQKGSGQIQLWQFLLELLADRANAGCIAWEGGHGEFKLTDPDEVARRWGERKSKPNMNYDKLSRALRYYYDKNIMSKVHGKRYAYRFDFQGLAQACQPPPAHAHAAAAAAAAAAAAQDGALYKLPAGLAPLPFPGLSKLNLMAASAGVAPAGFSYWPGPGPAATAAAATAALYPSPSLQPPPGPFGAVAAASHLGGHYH
Method in brief: (§1)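 The binding signal reported is, for every hexamer, its read frequency for a factor over its read frequency for the tag-only sample. Reads came from pools of yeast-expressed, GST-fused human transcription factors on glutathione beads, barcoded with DNA and mixed with that sample, which were incubated with 200 nmole of a random double-stranded 16-mer DNA library in Tris/NaCl/DTT/glycerol buffer at room temperature for 30 min. After washing, the pools were crosslinked with 0.1% formaldehyde, proximity-ligated with BsaI/T4 ligase for 1 h at 37 °C, PCR-amplified and sequenced on an Illumina NextSeq500.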

ETV5 = ETV5 (Homo sapiens, UniProt P41161 1-510); settings: protein: recombinant; tags: N-terminal GST; dsDNA, one strand shown
ETV5, sequence (P41161 whole entry): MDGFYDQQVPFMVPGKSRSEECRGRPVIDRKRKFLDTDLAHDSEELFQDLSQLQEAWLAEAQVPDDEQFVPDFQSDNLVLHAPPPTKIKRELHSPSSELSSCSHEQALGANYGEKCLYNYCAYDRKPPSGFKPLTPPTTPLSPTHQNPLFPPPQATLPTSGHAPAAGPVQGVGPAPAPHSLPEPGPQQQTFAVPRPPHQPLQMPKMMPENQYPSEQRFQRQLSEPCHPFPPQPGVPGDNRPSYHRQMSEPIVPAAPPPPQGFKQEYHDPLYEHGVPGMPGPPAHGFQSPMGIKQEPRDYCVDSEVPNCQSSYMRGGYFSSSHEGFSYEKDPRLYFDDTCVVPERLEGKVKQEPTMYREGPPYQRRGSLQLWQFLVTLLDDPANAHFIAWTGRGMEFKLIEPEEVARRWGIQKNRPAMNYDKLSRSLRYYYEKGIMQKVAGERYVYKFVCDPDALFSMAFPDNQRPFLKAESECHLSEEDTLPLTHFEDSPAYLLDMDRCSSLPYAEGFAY
Method in brief: as §1

HSF1 = HSF1 (Homo sapiens, UniProt Q00613 1-529); settings: protein: recombinant; tags: N-terminal GST; chain copies: 3; dsDNA, one strand shown
HSF1, sequence (Q00613 whole entry): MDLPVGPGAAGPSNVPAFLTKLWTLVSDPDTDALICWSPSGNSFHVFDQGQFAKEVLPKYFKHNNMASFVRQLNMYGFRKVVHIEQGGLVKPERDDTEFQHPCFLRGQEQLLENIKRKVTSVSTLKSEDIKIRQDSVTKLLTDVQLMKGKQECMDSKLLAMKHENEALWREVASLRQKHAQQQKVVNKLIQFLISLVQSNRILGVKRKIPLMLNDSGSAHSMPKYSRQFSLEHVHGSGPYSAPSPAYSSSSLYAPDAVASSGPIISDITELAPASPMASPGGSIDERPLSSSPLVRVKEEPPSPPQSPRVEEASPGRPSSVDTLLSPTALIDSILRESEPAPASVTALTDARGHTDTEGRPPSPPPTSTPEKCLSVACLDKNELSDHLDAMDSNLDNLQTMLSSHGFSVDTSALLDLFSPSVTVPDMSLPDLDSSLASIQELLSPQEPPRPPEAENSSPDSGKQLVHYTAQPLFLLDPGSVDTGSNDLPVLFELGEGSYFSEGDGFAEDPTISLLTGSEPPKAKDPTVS
Method in brief: as §1

SPIC = biological target: T2, SPIC (Homo sapiens, UniProt Q8N5J4 1-248); settings: protein: recombinant; tags: N-terminal GST; dsDNA, one strand shown
T2 sequence: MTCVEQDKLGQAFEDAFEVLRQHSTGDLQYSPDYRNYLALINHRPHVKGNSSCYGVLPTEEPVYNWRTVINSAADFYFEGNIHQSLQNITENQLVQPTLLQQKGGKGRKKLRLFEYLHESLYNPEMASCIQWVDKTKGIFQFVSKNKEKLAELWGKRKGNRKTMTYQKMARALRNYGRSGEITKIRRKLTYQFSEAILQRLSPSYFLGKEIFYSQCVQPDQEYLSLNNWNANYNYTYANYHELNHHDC
Method in brief: as §1

ELF4 = ELF4 (Homo sapiens, UniProt Q99607 1-663); settings: protein: recombinant; tags: N-terminal GST; dsDNA, one strand shown
ELF4, sequence (Q99607 whole entry): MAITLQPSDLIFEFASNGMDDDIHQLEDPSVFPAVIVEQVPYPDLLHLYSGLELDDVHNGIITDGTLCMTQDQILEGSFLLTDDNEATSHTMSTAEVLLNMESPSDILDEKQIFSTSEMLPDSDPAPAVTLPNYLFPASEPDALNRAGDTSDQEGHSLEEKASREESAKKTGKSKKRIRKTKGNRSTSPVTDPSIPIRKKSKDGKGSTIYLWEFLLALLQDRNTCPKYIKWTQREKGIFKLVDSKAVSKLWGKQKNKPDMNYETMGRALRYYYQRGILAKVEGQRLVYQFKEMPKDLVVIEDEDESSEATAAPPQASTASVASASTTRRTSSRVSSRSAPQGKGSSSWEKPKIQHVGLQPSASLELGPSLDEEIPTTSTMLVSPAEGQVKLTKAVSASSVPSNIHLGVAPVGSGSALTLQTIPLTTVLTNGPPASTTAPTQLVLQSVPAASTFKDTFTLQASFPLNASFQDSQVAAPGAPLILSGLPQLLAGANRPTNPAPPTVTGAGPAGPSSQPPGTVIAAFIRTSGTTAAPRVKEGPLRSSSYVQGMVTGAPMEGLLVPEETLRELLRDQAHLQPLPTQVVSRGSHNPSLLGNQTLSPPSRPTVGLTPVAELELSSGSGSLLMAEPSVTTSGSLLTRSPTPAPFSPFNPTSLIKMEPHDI
Method in brief: as §1

ELK4 = biological target: T3, ELK4 (Homo sapiens, UniProt P28324-2 1-405); settings: protein: recombinant; tags: N-terminal GST; dsDNA, one strand shown
T3 sequence: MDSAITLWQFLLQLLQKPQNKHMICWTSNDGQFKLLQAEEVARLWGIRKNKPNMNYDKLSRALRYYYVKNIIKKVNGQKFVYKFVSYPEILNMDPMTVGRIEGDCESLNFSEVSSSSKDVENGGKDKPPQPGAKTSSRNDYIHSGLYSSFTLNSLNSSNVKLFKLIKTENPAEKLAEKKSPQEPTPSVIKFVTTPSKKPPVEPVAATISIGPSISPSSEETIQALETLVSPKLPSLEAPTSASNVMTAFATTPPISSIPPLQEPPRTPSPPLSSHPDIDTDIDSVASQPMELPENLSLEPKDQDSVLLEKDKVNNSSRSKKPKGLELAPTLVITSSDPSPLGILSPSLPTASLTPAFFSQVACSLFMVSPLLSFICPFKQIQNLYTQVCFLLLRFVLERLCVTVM
Method in brief: as §1

ETV2 = biological target: T4, ETV2 (Homo sapiens, UniProt O00321 1-342); settings: protein: recombinant; tags: N-terminal GST; dsDNA, one strand shown
T4 sequence: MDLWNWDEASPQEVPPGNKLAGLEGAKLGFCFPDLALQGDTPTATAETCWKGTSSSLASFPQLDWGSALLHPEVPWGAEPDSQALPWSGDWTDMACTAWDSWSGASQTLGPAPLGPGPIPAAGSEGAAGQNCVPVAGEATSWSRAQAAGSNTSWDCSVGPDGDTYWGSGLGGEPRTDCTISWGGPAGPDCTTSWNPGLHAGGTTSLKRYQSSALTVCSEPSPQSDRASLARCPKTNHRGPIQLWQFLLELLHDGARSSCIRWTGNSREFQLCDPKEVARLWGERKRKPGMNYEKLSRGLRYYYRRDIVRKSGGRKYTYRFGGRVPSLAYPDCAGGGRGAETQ
Method in brief: as §1

CRX = CRX (Homo sapiens, UniProt O43186 1-299); settings: protein: recombinant; tags: N-terminal GST; dsDNA, one strand shown
CRX, sequence (O43186 whole entry): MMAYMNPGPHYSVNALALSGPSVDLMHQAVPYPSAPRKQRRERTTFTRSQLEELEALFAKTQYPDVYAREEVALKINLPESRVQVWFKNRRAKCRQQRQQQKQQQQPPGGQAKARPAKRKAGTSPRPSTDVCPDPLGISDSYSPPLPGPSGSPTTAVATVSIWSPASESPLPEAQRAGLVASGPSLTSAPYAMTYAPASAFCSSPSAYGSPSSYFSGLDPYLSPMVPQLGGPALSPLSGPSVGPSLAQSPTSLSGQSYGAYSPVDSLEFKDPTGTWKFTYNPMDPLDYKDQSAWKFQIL
Method in brief: as §1

ETV1 = ETV1 (Homo sapiens, UniProt P50549 1-477); settings: protein: recombinant; tags: N-terminal GST; dsDNA, one strand shown
ETV1, sequence (P50549 whole entry): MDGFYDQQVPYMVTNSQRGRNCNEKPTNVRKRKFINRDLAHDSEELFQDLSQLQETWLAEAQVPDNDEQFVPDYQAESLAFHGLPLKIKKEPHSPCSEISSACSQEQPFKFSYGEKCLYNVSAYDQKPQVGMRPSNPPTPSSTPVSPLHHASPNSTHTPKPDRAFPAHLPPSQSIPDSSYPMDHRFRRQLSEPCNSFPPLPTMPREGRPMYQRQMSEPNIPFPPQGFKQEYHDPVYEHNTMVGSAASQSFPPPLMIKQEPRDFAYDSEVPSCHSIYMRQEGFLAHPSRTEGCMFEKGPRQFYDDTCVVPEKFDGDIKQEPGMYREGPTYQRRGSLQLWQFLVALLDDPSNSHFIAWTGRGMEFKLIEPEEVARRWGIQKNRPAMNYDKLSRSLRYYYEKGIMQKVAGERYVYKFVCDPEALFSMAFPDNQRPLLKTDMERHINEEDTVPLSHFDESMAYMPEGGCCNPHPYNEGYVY
Method in brief: as §1

ERF = biological target: T5, ERF (Homo sapiens, UniProt P50548 1-548); settings: protein: recombinant; tags: N-terminal GST; dsDNA, one strand shown
T5 sequence: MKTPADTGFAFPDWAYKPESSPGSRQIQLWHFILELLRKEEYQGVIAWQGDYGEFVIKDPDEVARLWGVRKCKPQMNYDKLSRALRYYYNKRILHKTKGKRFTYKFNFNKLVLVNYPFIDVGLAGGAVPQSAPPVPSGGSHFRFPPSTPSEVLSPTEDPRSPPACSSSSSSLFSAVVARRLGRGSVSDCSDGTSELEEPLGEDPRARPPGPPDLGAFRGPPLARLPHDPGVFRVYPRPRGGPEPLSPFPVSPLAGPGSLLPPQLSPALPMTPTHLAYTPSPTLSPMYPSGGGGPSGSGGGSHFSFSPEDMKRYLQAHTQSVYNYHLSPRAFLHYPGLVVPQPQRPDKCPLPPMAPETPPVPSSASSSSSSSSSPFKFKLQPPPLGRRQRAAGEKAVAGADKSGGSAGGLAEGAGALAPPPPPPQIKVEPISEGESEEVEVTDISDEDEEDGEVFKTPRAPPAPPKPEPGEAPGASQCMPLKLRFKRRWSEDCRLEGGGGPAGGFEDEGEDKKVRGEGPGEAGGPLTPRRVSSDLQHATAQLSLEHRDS
Method in brief: as §1

ETV3L = biological target: T6, ETV3L (Homo sapiens, UniProt Q6ZN32 1-361); settings: protein: recombinant; tags: N-terminal GST; dsDNA, one strand shown
T6 sequence: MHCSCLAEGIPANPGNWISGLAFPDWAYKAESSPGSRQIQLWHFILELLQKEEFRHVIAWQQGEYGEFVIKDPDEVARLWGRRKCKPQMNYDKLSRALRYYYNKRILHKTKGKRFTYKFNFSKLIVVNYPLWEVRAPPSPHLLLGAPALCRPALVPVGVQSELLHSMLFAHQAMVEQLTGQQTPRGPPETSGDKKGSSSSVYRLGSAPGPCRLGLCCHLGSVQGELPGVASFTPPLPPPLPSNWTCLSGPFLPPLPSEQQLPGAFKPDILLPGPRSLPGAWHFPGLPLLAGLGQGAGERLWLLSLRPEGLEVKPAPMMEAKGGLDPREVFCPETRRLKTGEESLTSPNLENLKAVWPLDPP
Method in brief: as §1

ETS2 = biological target: T7, ETS2 (Homo sapiens, UniProt P15036 1-469); settings: protein: recombinant; tags: N-terminal GST; dsDNA, one strand shown
T7 sequence: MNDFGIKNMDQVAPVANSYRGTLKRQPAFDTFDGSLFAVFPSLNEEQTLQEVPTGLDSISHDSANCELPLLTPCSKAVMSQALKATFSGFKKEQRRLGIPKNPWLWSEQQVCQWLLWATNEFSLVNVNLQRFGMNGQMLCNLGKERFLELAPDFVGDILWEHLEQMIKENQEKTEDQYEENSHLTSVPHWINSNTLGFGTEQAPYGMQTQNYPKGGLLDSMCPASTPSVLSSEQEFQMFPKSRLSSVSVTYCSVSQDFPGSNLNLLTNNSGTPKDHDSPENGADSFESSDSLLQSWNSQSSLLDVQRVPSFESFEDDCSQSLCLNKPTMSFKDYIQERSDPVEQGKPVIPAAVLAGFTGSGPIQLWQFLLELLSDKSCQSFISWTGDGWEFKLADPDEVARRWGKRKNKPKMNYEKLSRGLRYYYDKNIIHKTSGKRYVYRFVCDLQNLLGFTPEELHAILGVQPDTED
Method in brief: as §1

SPDEF = biological target: T8, SPDEF (Homo sapiens, UniProt O95238 1-335); settings: protein: recombinant; tags: N-terminal GST; dsDNA, one strand shown
T8 sequence: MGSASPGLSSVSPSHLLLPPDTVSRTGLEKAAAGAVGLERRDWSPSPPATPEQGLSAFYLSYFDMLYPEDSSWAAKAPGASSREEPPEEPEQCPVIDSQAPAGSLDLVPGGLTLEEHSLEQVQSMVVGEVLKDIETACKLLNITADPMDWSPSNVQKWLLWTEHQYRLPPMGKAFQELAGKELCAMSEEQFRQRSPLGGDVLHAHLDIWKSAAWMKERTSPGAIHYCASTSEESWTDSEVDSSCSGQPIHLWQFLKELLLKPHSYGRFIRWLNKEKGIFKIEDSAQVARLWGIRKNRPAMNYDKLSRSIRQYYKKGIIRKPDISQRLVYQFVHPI
Method in brief: as §1

ETV7 = biological target: T9, ETV7 (Homo sapiens, UniProt Q9Y603 1-341); settings: protein: recombinant; tags: N-terminal GST; dsDNA, one strand shown
T9 sequence: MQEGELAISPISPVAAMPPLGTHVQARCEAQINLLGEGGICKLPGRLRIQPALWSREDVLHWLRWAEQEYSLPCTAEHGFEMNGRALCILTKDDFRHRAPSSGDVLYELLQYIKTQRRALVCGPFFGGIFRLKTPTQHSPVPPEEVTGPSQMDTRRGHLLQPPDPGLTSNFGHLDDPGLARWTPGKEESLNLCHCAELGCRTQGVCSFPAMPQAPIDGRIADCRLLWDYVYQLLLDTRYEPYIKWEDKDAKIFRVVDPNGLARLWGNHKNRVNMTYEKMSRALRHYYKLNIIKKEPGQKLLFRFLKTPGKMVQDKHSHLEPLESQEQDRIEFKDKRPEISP
Method in brief: as §1

ELF5 = biological target: T10, ELF5 (Homo sapiens, UniProt Q9UKW6-2 1-255); settings: protein: recombinant; tags: N-terminal GST; dsDNA, one strand shown
T10 sequence: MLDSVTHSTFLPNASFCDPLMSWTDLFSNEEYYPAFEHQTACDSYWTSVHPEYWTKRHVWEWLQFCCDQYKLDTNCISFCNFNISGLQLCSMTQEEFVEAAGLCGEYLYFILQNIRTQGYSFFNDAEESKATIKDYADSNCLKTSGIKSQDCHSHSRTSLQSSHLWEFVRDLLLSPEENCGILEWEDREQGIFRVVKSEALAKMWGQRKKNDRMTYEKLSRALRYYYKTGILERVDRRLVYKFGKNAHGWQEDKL
Method in brief: as §1

ETV3 = biological target: T11, ETV3 (Homo sapiens, UniProt P41162-2 1-143); settings: protein: recombinant; tags: N-terminal GST; dsDNA, one strand shown
T11 sequence: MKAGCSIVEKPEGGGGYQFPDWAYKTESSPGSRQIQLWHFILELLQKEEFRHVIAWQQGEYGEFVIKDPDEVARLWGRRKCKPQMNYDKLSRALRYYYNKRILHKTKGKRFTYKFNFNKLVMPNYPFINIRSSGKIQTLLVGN
Method in brief: as §1

ETV6 = ETV6 (Homo sapiens, UniProt P41212 1-452); settings: protein: recombinant; tags: N-terminal GST; dsDNA, one strand shown
ETV6, sequence (P41212 whole entry): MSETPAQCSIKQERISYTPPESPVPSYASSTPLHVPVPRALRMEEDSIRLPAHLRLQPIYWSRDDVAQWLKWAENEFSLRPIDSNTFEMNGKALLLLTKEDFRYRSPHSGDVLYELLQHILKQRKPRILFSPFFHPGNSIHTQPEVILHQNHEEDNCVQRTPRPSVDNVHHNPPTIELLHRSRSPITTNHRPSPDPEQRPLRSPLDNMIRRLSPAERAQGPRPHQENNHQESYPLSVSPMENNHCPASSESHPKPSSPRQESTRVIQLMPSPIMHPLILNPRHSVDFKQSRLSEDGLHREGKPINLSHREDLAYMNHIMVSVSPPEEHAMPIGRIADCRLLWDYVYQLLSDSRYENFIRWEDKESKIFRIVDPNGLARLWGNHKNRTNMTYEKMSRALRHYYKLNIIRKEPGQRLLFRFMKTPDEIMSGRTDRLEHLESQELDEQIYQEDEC
Method in brief: as §1

ATTCAG
binding signal (FEV): 1.03 fold enrichment (6-mer frequency, TF over GST control)
binding signal (ETV5): 1.1 fold enrichment (6-mer frequency, TF over GST control)
binding signal (HSF1): 1.17 fold enrichment (6-mer frequency, TF over GST control)
binding signal (SPIC): 1.17 fold enrichment (6-mer frequency, TF over GST control)
binding signal (ELF4): 1.13 fold enrichment (6-mer frequency, TF over GST control)
binding signal (ELK4): 1.08 fold enrichment (6-mer frequency, TF over GST control)
binding signal (ETV2): 1.02 fold enrichment (6-mer frequency, TF over GST control)
binding signal (CRX): 1.07 fold enrichment (6-mer frequency, TF over GST control)
binding signal (ETV1): 1.07 fold enrichment (6-mer frequency, TF over GST control)
binding signal (ERF): 1.15 fold enrichment (6-mer frequency, TF over GST control)
binding signal (ETV3L): 1.2 fold enrichment (6-mer frequency, TF over GST control)
binding signal (ETS2): 1.14 fold enrichment (6-mer frequency, TF over GST control)
binding signal (SPDEF): 1.05 fold enrichment (6-mer frequency, TF over GST control)
binding signal (ETV7): 1.02 fold enrichment (6-mer frequency, TF over GST control)
binding signal (ELF5): 1.08 fold enrichment (6-mer frequency, TF over GST control)
binding signal (ETV3): 1.12 fold enrichment (6-mer frequency, TF over GST control)
binding signal (ETV6): 1.02 fold enrichment (6-mer frequency, TF over GST control)
